This is part of a sample that, as a whole, favours compounds with a hit. Of some 79,000 tested, about 15% had one in any assay. The source made the active and inactive calls. Rule as the data show it: active = growth inhibition above about 70%; inactive = the rest.
Tests used:
[1] = NCI Yeast Anticancer Drug Screen. Data for the rad50 strain (AID 155);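 also: 0% = growth of vehicle-only cultures of the same strain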; settings: S. cerevisiae rad50 strain growth inhibition; at 50.0 µM; stronger effect = higher value
Method in brief: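 DNA repair mutant yeast, compound exposure, growth read-out; inhibition is taken relative to vehicle.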

[2] = NCI Yeast Anticancer Drug Screen. Data for the mec2-1 strain (AID 157); settings: S. cerevisiae mec2-1 strain, at 50.0 µM, stronger effect = higher value
Method in brief: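 Yeast mec2-1 mutant treated with compound. Readout: growth inhibition vs vehicle controls.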

[3] = NCI Yeast Anticancer Drug Screen. Data for the sgs1 mgt1 strain (AID 161);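 also: 0% = growth of cultures given vehicle only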; settings: S. cerevisiae sgs1 mgt1 strain, at 50.0 µM, stronger effect = higher value
Method in brief: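 Genetically altered yeast, compound exposure, growth inhibition relative to vehicle.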

[4] = NCI Yeast Anticancer Drug Screen. Data for the cln2 rad14 strain (AID 165);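 also: 0% = growth equal to vehicle treated cultures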; settings: S. cerevisiae cln2 rad14 strain, at 50.0 µM, stronger effect = higher value
Method in brief: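 cln2 rad14 yeast strain; compound exposure; growth inhibition read vs vehicle controls.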

[5] = NCI Yeast Anticancer Drug Screen. Data for the bub3 strain (AID 167); settings: S. cerevisiae bub3 mutant strain, at 50.0 µM, stronger effect = higher value
Method in brief: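 In this screen, a yeast mutant lacking normal mitotic checkpoint function is challenged with compound. Relative growth versus vehicle gives the inhibition value.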

[6] = NCI Yeast Anticancer Drug Screen. Data for the mlh1 rad18 strain (AID 175); settings: S. cerevisiae mlh1 rad18 strain growth inhibition; at 50.0 µM; stronger effect = higher value
Method in brief: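 Yeast w/ defined DNA-repair lesions; compound exposure; growth vs vehicle controls → % inhibition.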

Measured: growth inhibition

CCOC(=O)c1ccc(NC(=O)Nc2cc(Cl)ccc2OC)cc1
inactive: [1] 4% | [2] 46.1% | [3] 21% | [4] -2.9% | [5] 34% | [6] 19.7%

O=C(NCC1=NCCN1)c1ccccc1
inactive: [1] 2.3% | [2] -2.7% | [3] -13.7% | [4] 12% | [5] 6.45% | [6] 10.7%

N#Cc1ccc(Cl)cc1C#N
inactive: [1] 13.4% | [2] -4.65% | [3] -2.2% | [4] 7.65% | [5] 14.1% | [6] -14.3%

O=C(O)c1ccccc1/C=N/NC1=NCCCCN1
inactive: [1] -46.8% | [2] -23.4% | [3] -29.4% | [4] -9.65% | [5] -7.55% | [6] -33.1%

CC(=O)Nc1ccc(/C=N/Nc2nc3ccccc3s2)cc1
inactive: [1] -10.3% | [2] -11% | [3] -5% | [4] -50.4% | [5] 1.9% | [6] 31.1%

O=c1cc2c(n[nH]1)CCCC2
inactive: [1] 8.85% | [2] 4.55% | [3] 2.55% | [4] 16.9% | [5] -0.75% | [6] 11.4%

Cc1[nH]n(-c2nc(-c3ccccc3)cc(=O)[nH]2)c(=O)c1CCO
inactive: [1] -11.8% | [2] -31.5% | [3] -25.9% | [4] 10.8% | [5] -7.1% | [6] -13.2%

O=[N+]([O-])c1ccccc1SSc1ccccc1[N+](=O)[O-]
inactive: [1] -20.4% | [2] -15.6% | [3] -36.5% | [4] -1.85% | [5] -46.4% | [6] -18.6%

COc1ccc(N(C)S(=O)(=O)c2ccccc2)cc1
inactive: [1] 15.1% | [2] -8.9% | [3] -3.65% | [4] 10.8% | [5] 0.1% | [6] 15.8%

COc1ccc(CC(=O)c2c(O)c3c(c(CC=C(C)C)c2OC)OC(C)(C)C=C3)cc1
inactive: [1] 22.4% | [2] -26.3% | [3] -14.8% | [4] 4.15% | [5] -2.75% | [6] 14.2%

COc1cc(C(=O)C(C=O)c2ccccc2)c([N+](=O)[O-])cc1OC (configuration not stated)
inactive: [1] 14.8% | [2] 21.4% | [3] 21.5% | [4] 25.8% | [5] 43% | [6] 23.1%

Cc1[nH]c(=O)c(C#N)c(C)c1[N+](=O)[O-]
inactive: [1] -0.05% | [2] 20.3% | [3] 3.95% | [4] -35.7% | [5] 10.6% | [6] 1.9%

N#CC(=O)Nc1ccc(F)cc1
inactive: [1] -58.3% | [2] -2.35% | [3] -6.15% | [4] -8% | [5] 1.9% | [6] 3.2%

NC(=O)NC(=O)NCc1ccccc1
inactive: [1] -1.35% | [2] 0.35% | [3] -12.8% | [4] -7.65% | [5] 6.6% | [6] -4.9%

CC(NC(=O)C(Cc1ccc(OC(=O)c2ccccc2)cc1)NC(=O)OC(C)(C)C)C(=O)NCC(=O)NC(Cc1ccccc1)NC(=O)OCc1ccccc1 (configuration not stated)
inactive: [1] -11.7% | [2] -24.6% | [3] -27.7% | [4] 7.35% | [5] -25.4% | [6] -8.95%

O=C(O)CCCCCCc1ccc2ccccc2n1
inactive: [1] 16.8% | [2] 13.8% | [3] 16.5% | [4] 10% | [5] 7.05% | [6] -3.55%

COc1ccc(/C=C2/SC(=Nc3ccccc3)N(NC(=O)Cc3ccccc3)C2=O)cc1
inactive: [1] -22.7% | [2] -14.2% | [3] 13.7% | [4] -16.6% | [5] -26.6% | [6] -22.2%

CC(=O)Oc1cccc(C)c1
inactive: [1] -20.6% | [2] -4.75% | [3] -18.8% | [4] -28.4% | [5] -13.2% | [6] -5.65%

O=S(=O)(O)CC(NCc1ccccc1)c1ccccc1 (configuration not stated)
inactive: [1] -28.9% | [2] -0.45% | [3] -19.6% | [4] -36.9% | [5] 13.8% | [6] -5%

Nc1ccc(C(=O)N/N=C/C=C/c2ccccc2)cc1
inactive: [1] 0.6% | [2] 56.1% | [3] 16.6% | [4] -5.8% | [5] 30.4% | [6] 8.05%

C/C(CC(C)C)=N/Nc1ccc([N+](=O)[O-])cc1[N+](=O)[O-]
inactive: [1] 5.85% | [2] -2.05% | [3] 2.65% | [4] -42.6% | [5] 19.9% | [6] 26.8%

COc1c(C)c(OC)c(C(=O)CC(C)C)c(OC)c1C
inactive: [1] 0.4% | [2] 5.05% | [3] 35.2% | [4] 20.4% | [5] 19.7% | [6] -29.6%

O=C(Cc1ccccc1)NS(=O)(=O)c1ccccc1
inactive: [1] 5.15% | [2] -5.8% | [3] -12.3% | [4] 9.15% | [5] -3.95% | [6] 4.2%

COC1OC2COC(c3ccccc3)OC2C(O)C1N=[N+]=[N-] (configuration not stated)
inactive: [1] 3.4% | [2] 0.7% | [3] -1.35% | [4] -19.9% | [5] -4.4% | [6] 7.9%

Cc1ccc(C(C)(C)C)c2oc(=O)cc(C)c12
inactive: [1] 20.2% | [2] 8.75% | [3] 12.9% | [4] 5% | [5] 5.05% | [6] 19.8%

Fc1ccc(Cl)c2cccnc12
inactive: [1] 2.75% | [2] 9.85% | [3] -6% | [4] -33.7% | [5] 3.95% | [6] 8.1%

CCCCCCCCCCCCCCCCOCC(CCl)OP(=O)(O)OP(=O)(O)OCC1OC(n2ccc(N)nc2=O)C(O)C1O (configuration not stated)
inactive: [1] -33.3% | [2] -38.9% | [3] 15.1% | [4] -35% | [5] -37.4% | [6] -95.4%

CCOC(=O)c1[nH]c(C)c(/C(C)=N\NC(N)=O)c1C
inactive: [1] -20.2% | [2] -14.7% | [3] -7.4% | [4] -20.9% | [5] 8% | [6] 10.5%

CC1C2=C(CC(C)(C)CC2=O)OC2=C1C(=O)CC(C)(C)C2
inactive: [1] -16.1% | [2] -7.9% | [3] -7.8% | [4] -5.3% | [5] 4.65% | [6] -3.5%

C[Si](C)(C)c1ccc(CC2(Cc3ccc([Si](C)(C)C)cc3)CCNC2)cc1
inactive: [1] -32.9% | [2] -39% | [3] -19.9% | [4] 3.75% | [5] -10.2% | [6] -25.9%

CSc1nc2c(c(O)c(C)c(=O)n2C2OC(COC(C)=O)C(OC(C)=O)C(OC(C)=O)C2OC(C)=O)c(=O)n1C (configuration not stated)
inactive: [1] 10.1% | [2] -4.3% | [3] 62.8% | [4] 32.9% | [5] 34.7% | [6] 7.25%

COc1ccc(N2C=Nn3c(nc4sc(C)c(C)c4c3=O)C2)cc1
inactive: [1] 7% | [2] 12.9% | [3] 20.9% | [4] -12.3% | [5] 12.9% | [6] -1%

N#CCCCN1CCOCC1
inactive: [1] 0.8% | [2] -20.9% | [3] -7.9% | [4] 15.7% | [5] 0% | [6] 3.6%

O=C(NNC(=O)c1ccccc1Br)c1ccccc1Br
inactive: [1] -18.9% | [2] -48.8% | [3] -9.6% | [4] 0.45% | [5] -25.1% | [6] -18.1%

NC(=O)C(=O)N/N=C1\C(=O)N(c2ccc(Cl)cc2Cl)C(=O)C1C(=O)Nc1ccc(Cl)cc1Cl (configuration not stated)
inactive: [1] -0.65% | [2] -0.55% | [3] -15.5% | [4] 22.4% | [5] -14.2% | [6] -16.3%

CNCCCN1CCCCC1
inactive: [1] 31.8% | [2] 16% | [3] 22.4% | [4] 6.3% | [5] -4.4% | [6] 13.6%

O=C1c2ccccc2CN(C(=Nc2ccccc2)Nc2ccccc2)c2ccccc21
inactive: [1] 15.1% | [2] 2.95% | [3] -0.55% | [4] -25.7% | [5] -0.7% | [6] 14.9%

Source: PubChem BioAssay (NCI)
